Compound activity deposited in PubChem BioAssay by several laboratories.
MEX-5 binding: C. elegans MEX-5 TCR-2 RNA binding activity | Q9XUB2 | MEX-5/FITC-TCR2 RNA binding, fluorescence polarization; hits give low values | activity score (negative = inhibition of binding), % at 10 µM | 0.38% of 300,000 active;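 active = inhibition past about -25% in most replicates, and total fluorescence under double the plate's negative control median, limit read from the data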;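 also: 0% = DMSO and -100% = 5 µM competing unlabeled TCR2 RNA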
LYPLA1 counter: blocks human lysophospholipase 1, a PME1 counter-screen. recombinant LYPLA1, FP-Rh probe fluorescence polarization. inhibition, % at 5.9 µM. 0.16% of 320,000 active. AID 2174;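 active = inhibition above the mean of all tested compounds plus 3 SD, set per campaign, cut at about 14% in these data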;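 also: inhibitors block serine hydrolase probe labeling of LYPLA1 so polarization falls; 0% = enzyme with DMSO and 100% = wells lacking LYPLA1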
PREPL inh: inhibitors of human prolyl oligopeptidase-like enzyme PREPL | recombinant PREPL, fluorescence polarization activity-based probe | 0.68% of 320,000 active | inhibition, % at 5.96 µM; in the data active = inhibition above about 43%;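 also: 0% = enzyme with DMSO and 100% = wells lacking enzyme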
Target sequence (Q4J6C6 whole entry, looked up): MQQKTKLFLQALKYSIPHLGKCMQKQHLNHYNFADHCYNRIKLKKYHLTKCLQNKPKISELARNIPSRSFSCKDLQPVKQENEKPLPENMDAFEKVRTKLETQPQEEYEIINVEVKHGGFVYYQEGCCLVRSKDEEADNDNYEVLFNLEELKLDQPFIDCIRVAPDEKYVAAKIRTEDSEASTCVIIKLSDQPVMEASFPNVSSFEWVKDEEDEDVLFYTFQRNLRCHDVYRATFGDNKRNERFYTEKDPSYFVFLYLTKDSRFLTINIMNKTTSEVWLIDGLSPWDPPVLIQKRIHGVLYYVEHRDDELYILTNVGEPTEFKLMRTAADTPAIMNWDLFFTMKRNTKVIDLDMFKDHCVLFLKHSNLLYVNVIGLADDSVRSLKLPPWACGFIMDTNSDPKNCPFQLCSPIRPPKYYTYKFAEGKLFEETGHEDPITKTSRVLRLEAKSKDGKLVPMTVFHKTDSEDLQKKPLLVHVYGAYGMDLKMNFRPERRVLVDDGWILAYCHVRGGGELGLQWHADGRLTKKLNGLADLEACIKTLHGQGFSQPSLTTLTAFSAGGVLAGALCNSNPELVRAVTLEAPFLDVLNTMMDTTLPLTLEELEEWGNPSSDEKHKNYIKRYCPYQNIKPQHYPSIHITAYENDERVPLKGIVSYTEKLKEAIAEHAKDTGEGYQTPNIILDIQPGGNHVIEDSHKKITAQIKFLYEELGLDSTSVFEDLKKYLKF
PME-1 primary: blocks human protein phosphatase methylesterase 1; Q9Y570; recombinant PME-1, FP-Rh probe fluorescence polarization; inhibition, % at 5.9 µM; 0.53% of 320,000 active; AID 2130;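 active = inhibition above the campaign mean of all compounds plus 3 SD, cut at about 26% in these data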;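 also: competitive labeling of PME-1 active site by serine hydrolase directed probe; 0% = PME-1 with DMSO and 100% = wells lacking PME-1 enzyme; inhibitors block probe labeling so polarization falls and inhibition rises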
LYPLA2 counter: counter-screen for PME1 inhibitors: inhibitors of human LYPLA2. recombinant LYPLA2, FP-Rh probe fluorescence polarization. AID 2177. 0.38% of 320,000 active. inhibition, % at 5.9 µM. O95372;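 active = inhibition above the screen-wide mean plus 3 SD, limit set per campaign, cut at about 26% in these data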;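 also: 0% = LYPLA2 with DMSO and 100% = wells lacking LYPLA2 enzyme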
Fam108B counter: Fam108B inhibition, counter-screen for RBBP9 inhibitors | recombinant Fam108B, FP-Rh probe fluorescence polarization | inhibition, % at 9.51 µM | 0.33% of 300,000 active;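 active = inhibition above the screen mean inhibition plus 3 SD, computed separately per campaign, cut at about 18% in these data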;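 also: inhibitors lower polarization as less probe binds the enzyme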
Fam108b inh conf: confirmation of mouse Fam108b serine hydrolase inhibitors | inhibition, % at 9.51 µM | recombinant Fam108b, FP-Rh probe fluorescence polarization | AID 1978 | 44% of 930 active | shares compounds with Fam108B counter;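 active = inhibition above a limit from the primary screen, the mean over all compounds plus 3 SD, cut at about 19% in these data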;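 also: 0% = median of active Fam108b wells and 100% = catalytically dead S170A mutant; inhibitors free the probe so polarization falls as inhibition rises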
Fam108b ABPP HTS: mouse ABHD17B inhibition; 44% of 260 active; shares compounds with Fam108B counter; inhibition, % at 20 µM; AID 588649; recombinant Fam108b, gel-based ABPP, fluorophosphonate probe; in the data active = inhibition above about 40%
* hit, by the source's call; nt = not tested or not shown. This is a sample that favours compounds with a hit; in the whole collection about 1.6% have one here.

SMILES	MEX-5 binding	LYPLA1 counter	PREPL inh	PME-1 primary	LYPLA2 counter	Fam108B counter	Fam108b inh conf	others
c1cc2c3c(cccc3c1)NC(c1ccc3c(c1)OCO3)N2	-2	-8	10	23	-4	24*	4
COc1cc(/C=N/Nc2nc3ccccc3s2)cc([N+](=O)[O-])c1O	-3	9	17	62*	5	21*	12
N#Cc1c(N)n(CCOC(=O)c2cccc(Br)c2)c2nc3ccccc3nc12	-2	-1	-7	7	-4	3	nt
O=C(N/C(=C\c1ccccc1)C(=O)N1CCOCC1)c1ccco1	1	-6	19	-12	-4	42*	0
NC(=O)COC(=O)CSc1cccc2cccc(Cl)c12	0	3	-7	-1	-3	-3	nt
O=C(O)CC(C(=O)O)N1C(=O)/C(=C/C=C/c2ccco2)SC1=S (stereo not drawn)	-66*	-4	-4	-34	-10	34*	4
CCOc1ccc(S(=O)(=O)Nc2ncn[nH]2)cc1	3	1	3	1	2	2	nt
Cc1cc(C)c(NC(=O)CSc2ccc(-c3ccccn3)nn2)c(C)c1	5	-2	10	1	-2	3	nt
CCOc1cc(/C=C2/C(=N)N3C(=NC2=O)SN=C3S(C)(=O)=O)ccc1OS(=O)(=O)c1ccccc1	-14	-7	1	2	-7	-1	nt
Cn1c(=O)c2c(ncn2CC(=O)OCC(=O)Nc2ccc(F)cc2F)n(C)c1=O	nt	-1	4	-2	1	nt	nt
O=C(CNS(=O)(=O)c1ccc([N+](=O)[O-])cc1)N/N=C\c1ccc(O)cc1	0	5	9	-2	6	1	nt
CCCCC1=CC2=C(c3ccco3)C(=O)C(C)(OC(=O)c3ccc(OC)cc3)C(=O)C2=CN1c1ccc(OC)cc1 (stereo not drawn)	-16	-3	25	3	11	6	nt
Cc1cccc(NC(=S)NC(=O)c2ccc(-c3ccccc3)cc2)n1	2	-12	5	-8	-13	-15	nt
CCCC(O)(CCC)C(=O)NNc1ccccc1	1	4	-1	-3	10	5	nt
O=C(N/N=C/c1ccc(O)cc1O)c1ccc(CN2C(=O)c3cccc4cccc2c34)cc1	-6	-38	26	-36	-51	38*	28*
Cc1nn(C(C)C(=O)NCCCN2CCCC2)c(=O)c2nn(-c3ccccc3)c(C)c12 (stereo not drawn)	2	3	15	1	1	1	nt
COC(=O)CCC(=O)OC1(C)C(=O)C=C2C=C(C3CC3)N(c3cccc(C#N)c3)C=C2C1=O (stereo not drawn)	-17	2	2	5	0	6	nt
Nc1nn2cc(-c3ccc(Br)cc3)nc2c2ccccc12	-5	-8	32	-1	-1	27*	3
On1onc2c3cc(-c4ccccc4)nc3ccc21	nt	-7	6	45*	3	27*	21*
CSc1ccc(C2Nc3cccc4cccc(c34)N2)cc1	-3	-17	10	48*	-20	19*	6
O=c1c(-c2nc3ccccc3s2)cccn1Cc1ccc(Cl)cc1	0	-4	-21	-2	6	-2	nt
O=C(CCCSc1ccccc1)Nc1nc(-c2ccco2)c(-c2ccco2)s1	-1	-10	27	33*	7	47*	32*	Fam108b ABPP HTS=75*
O=C(CCCN1C(=O)c2cccc3cccc(c23)C1=O)NCc1cccs1	0	-5	-16	1	-7	22*	27*
CC(C)/C(=N\NS(=O)(=O)c1ccc(Br)cc1)c1cccs1	-2	0	15	1	4	4	nt
O=C(O)CCCN1C(=O)/C(=C/C=C/c2ccco2)SC1=S	-17	-9	12	-39	-14	50*	11
COc1cc(C2Nc3cccc4cccc(c34)N2)cc(OC)c1OC(C)=O	-4	-3	21	23	3	34*	1
